PrP UTR inh: inhibition of PrP 5' UTR reporter expression | cell-based PrP 5' UTR mRNA reporter, plate reader | inhibition, % (no concentration beside the values) | 340,000 compounds, 0.35% hits | AID 488862; in the data active means inhibition above about 52%; further: 0 = median of the neutral control wells
BJeLR lethal: kills HRASV12-expressing BJeLR cells. BJeLR (HRASV12) viability, CellTiter-Glo ATP luminescence, 48 h. inhibition, % (concentration not given with the values). 300,000 compounds, 0.17% hits; in the data active means inhibition above about 50%; inconclusive means no clear call, values can overlap the other calls
SSB-PriA inh: inhibitors of Klebsiella pneumoniae PriA binding to SSB C-terminal tail; AlphaScreen SSBct-PriA binding, biotinylated peptide; inhibition, % at 33 µM; 430,000 compounds, 0.6% hits; AID 1272365; in the data active means inhibition mostly above about 37%, no sharp cut-off; inactive means mostly below about 20%;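 further: plate controls were negative control peptide for no effect and reference peptide for full effect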
PrPC TRFRET: cell surface PrPC inhibition, primary TR-FRET screen; 370,000 compounds, 0.43% hits; TR-FRET read-out; P04156; AID 720596; inhibition, % at 13.8 µM; in the data active means inhibition above about 24%; further: 0% = median of the test wells and 100% = reference compound wells
SARS 3CLpro inh: SARS-CoV 3CLpro protease inhibition; recombinant SARS-CoV 3CLpro, quenched FRET peptide cleavage; AID 1706; 290,000 compounds, 0.14% hits; inhibition, % at 6 µM; P0C6X7; in the data active means inhibition above about 12%
PrP UTR cherry: prion 5' UTR mRNA inhibition, cherry-pick retest | AID 504592 | inhibition, % at 2.5 µM | 1,100 compounds, 48% hits | shares compounds with PrP UTR inh | cell-based prion protein 5' UTR reporter, plate reader; in the data active means inhibition above about 54%; inconclusive means no clear call, values can overlap the other calls
Numbers without * were called inactive; i = inactive; ? = inconclusive; . = no result shown; ! = repeats disagree. In the library only some 1.2% were active in any assay of this set; here they are far more common.

SMILES	PrP UTR inh	BJeLR lethal	SSB-PriA inh	PrPC TRFRET	SARS 3CLpro inh	PrP UTR cherry
COc1ccc(CN(C)CC(=O)Nc2ccccc2C(F)(F)F)cc1	81*	-4	-31	5	1	-19
Cc1cc(NCCCn2ccnc2)n2nc(C)c(-c3ccccc3)c2n1	-18	8	-2	-4	1	.
O=C(N1CCc2ccccc2C1)C1(c2cccs2)CCCC1	.	.	-34	.	.	.
COC(=O)CNC(=O)C12CC3CC(C1)CC(c1ccc(C)cc1)(C3)C2	78*	-15	-5	2	1	-26
Cc1ccc(-c2nc(-c3ccccn3)no2)cc1Cl	72*	17	-12	0	-1	64*
Cc1nc2c(C)cccc2c(SC(=N)N)c1CC=C(Cl)Cl	-16	-2	-4	1	1	.
CC(=O)Nc1nc(CC(=O)Nc2ccc(C)c(C)c2)cs1	.	.	-7	.	.	.
O=Cc1c(C(=O)O)n(Cc2ccc(Cl)cc2)c2ccccc12	-10	-9	2	-4	4	.
Cc1ccc(-n2cccn2)c([C@@H]2C[C@H]3CN(C)C(=O)[C@]34CCCN24)c1	67*	3	15	-3	1	-14
C#CCOCCOCCOCCNc1nc(N2CCN(C(=O)CCCCCCCCCCNC(=O)[C@H]([C@@H](C)CC)n3cc(CCCCCN)nn3)CC2)nc(N2CCN(C(=O)CCCCCCCCCCNC(=O)[C@H]([C@@H](C)CC)n3cc(CCCCN=C(N)N)nn3)CC2)n1	-2	.	.	.	.	.
COc1ccccc1N1CCN(c2cc(N3CCCC3)nc(C)n2)CC1	-9	3	4	1	4	.
Cc1c(C(=O)N2CCc3ccccc32)oc2ccccc12	-122	-6	-34	2	7	.
Cc1ccc(C(=O)O/N=C(\N)c2ccccn2)c(Cl)c1	81*	10	i	-5	2	94*
Cc1ccc(N2CCCCn3c2nc2c3c(=O)n(CC(=O)O)c(=O)n2C)cc1	58*	-7	3	-2	-3	-5
CCOCCOC(=O)c1[nH]c2c(c1C)C(=O)CC(c1cccs1)C2 (stereo not given)	65*	65*	-8	9	0	87*
COc1ccc(OC)c(NS(=O)(=O)c2ccc(N3CCCC3=O)cc2)c1	60*	48	3	10	-2	90*
COc1ccccc1Cc1c(-c2ccc(OC)c(OC)c2)nc2c(C)cc(Br)cn12	.	.	.	3	.	.
COc1ccc(Cl)cc1NC(=O)/C=C\C(=O)O	70*	-5	5	0	0	-10
O=C1NC(=O)C(=Cc2cn(-c3ccccc3)nc2-c2cccc(Br)c2)C(=O)N1	.	.	-18	.	.	.
CC(N)=Nc1ccc([N+](=O)[O-])cc1	-23	3	-2	-12	1	.
COc1ccc(-n2c(-c3ccc(Cl)cc3)c[n+]3c2CCc2ccccc2-3)cc1	-27	1	-17	8	4	.
CC1OC(OC2C=C3CCC4C(CCC5(C)C(c6ccc(=O)oc6)CCC45O)C3(C)CC2)C(O)C(OC2OC(CO)C(O)C(O)C2O)C1O (stereo not given)	93*	.	-16	-4	.	92*
CCCCNS(=O)(=O)c1ccc(NC(=O)Cc2ccc(OC)cc2)cc1	69*	.	-7	1	-1	10
Cc1c(Cc2ccccc2)sc(/N=C/c2ccc3ccccc3c2)c1C(N)=O	60*	.	.	.	2	95*
N#CC(C(=O)CCN1C(=O)C2CC=CCC2C1=O)c1nc2ccccc2[nH]1 (stereo not given)	-14	2	-11	3	-3	.
SMILES	PrP UTR inh	BJeLR lethal	SSB-PriA inh	PrPC TRFRET	SARS 3CLpro inh	PrP UTR cherry
Cc1ccc(-n2nnc(-c3nccs3)n2)cc1	77*	23	-15	0	5	62*
COc1ccc(CCNc2ccc(C(=O)O)cc2[N+](=O)[O-])cc1OC	62*	7	7	-28	4	10
O=C(NC(=O)c1ccccc1)Nc1ccccn1	75*	28	-10	-7	-1	76*
Cn1c(C(F)(F)F)nn(CCNC(=O)c2ccccc2Br)c1=O	.	.	-7	.	.	.
COC1C=CC=C(C)C(=O)NC2=CC(=O)C(N)=C(CC(C)CC(OC)C(O)C(C)C=C(C)C1OC(N)=O)C2=O (stereo not given)	76*	.	-1	-33	.	82*
CC1CCc2c(sc(NC(=O)CSc3ncn[nH]3)c2C#N)C1 (stereo not given)	70*	-4	-2	4	4	79*
CCCN1CCCc2cc(CCNS(=O)(=O)c3ccc(C)cc3)ccc21	.	.	71	.	.	.
Cc1ccc(SCCC(=O)Nc2cc(C)cc(C)c2)cc1	.	.	-59	.	.	.
Cc1cc(NC(=O)CSc2ccc(-c3cccs3)nn2)no1	.	.	-6	.	.	.
CN(C)c1ccc(/C=N/Nc2cccc(C(=O)O)c2)cc1	93*	-6	.	-2	-1	92*
O=C(NCCN1CCCC1)c1ccc(Cn2c(=S)[nH]c3cc4c(cc3c2=O)OCO4)cc1	-4	4	-5	-4	3	.
COc1ccc(C=NNC(=O)CC#N)cc1Oc1nc(Cl)ncc1F	.	.	0	.	.	.
CCCN1C(=O)/C(=C/c2ccc3c(c2)OCO3)NC1=S	-8	2	-2	1	-1	.
C=CCN=C1NN=C(c2ccc3c(c2)OCCO3)CS1	59*	4	-7	-3	2	79*
COC1CC(C)C(OC)c2cc(O)cc(c2O)NC(=O)C(C)=CC=CC(C)C(OC(N)=O)C(C)=CC(C)C1OC (stereo not given)	30	.	-5	1	.	.
O=C(c1ccc(Cl)cc1)N1CCCCC(Sc2nnc(-c3ccc4c(c3)OCO4)o2)C1=O (stereo not given)	74*	6	-13	-7	-2	78*
COc1ccc(C(=O)NN(C)c2nc(C(F)(F)F)nc3ccccc23)cc1	71*	60*	-1	8	2	90*
CN=C(Nc1ccc(C)c(C)c1)SC1CC(=O)N(c2ccc(OC)cc2)C1=O (stereo not given)	-9	-6	11	2	7	.
O=C(Nc1ccc(N2CCCCC2)cc1)c1ccccn1	93*	44	-1	.	0	90*
O=C(NN=Cc1cccs1)c1ccc(-n2cccc2)cc1	.	.	5	.	.	.
CC(C)C(NC(=O)C(C(C)C)N(C)C)C(=O)N(C)C(C(=O)N1CCCC1C(=O)N1CCCC1C(=O)NCc1ccccc1)C(C)C (stereo not given)	62*	.	-5	4	.	89*
N#Cc1nc(COc2ccc(F)cc2)oc1N1CCCCC1	-4	12	17	-5	3	.
CC(C)(C)C(=O)Nc1cccc(-c2nnc(-c3cccc(NC(=O)C(C)(C)C)c3)o2)c1	59*	4	-10	0	-2	-44
Cc1ccc(S(=O)(=O)NCCC(=O)N2CC(C)OC(C)C2)cc1 (stereo not given)	75*	-1	4	1	.	12
CCN(CC)S(=O)(=O)c1ccc(C(=O)O)cc1	80*	6	-4	-3	1	8
O=C(c1ccccc1)N1CCN(C(=O)c2ccc3c(c2)OCCO3)CC1	78*	-1	-13	7	-2	-12
CCNC(=O)NCc1cc(C)oc1C	.	.	-5	.	.	.
Cc1ccc(-n2[nH]c(=O)c(-c3ccccn3)c2C)cc1	72*	4	-5	9	-3	68*

Assay outcomes from PubChem BioAssay.
